This note sets out measurements from PubChem BioAssay (NCATS).

Records with an inconclusive call do not appear. Calls of active or inactive are those of the source. Unless noted, calls come from the whole dose curve; as a rule, active = well fitted curve in the direction sought with a large enough effect; inconclusive = small, poorly fitted or top-dose-only effect, or another doubt; inactive = no such curve, though single readings can be large; an effect the other way counts as inactive or inconclusive.

Assay [1] is described as follows: qHTS profiling of the MIPE4 collection as inhibitors of Plasmodium falciparum (3D7) proliferation (AID 743344; call rule not given here;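 note: scaled between DMSO vehicle wells and 0.29 µM artemisinin as full inhibition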). Conditions: P. falciparum 3D7 in erythrocytes, SYBR Green DNA fluorescence, 72 h; at 5.51 µM (top of the series) unless noted. In short, it runs like this: (§1)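 Erythrocytes infected with P. falciparum (0.3% parasitemia, 2.5% hematocrit) incubated with compounds 72 h at 37 C, 5% CO2. Lysis with saponin/Triton buffer containing SYBR Green I, overnight at room temperature in the dark; DNA fluorescence (485/535 nm) normalised to 0.29 uM artemisinin and DMSO.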

The nature of assay [2]: qHTS profiling of the MIPE4 collection as inhibitors of Plasmodium falciparum (DD2) proliferation (AID 743345; call rule not given here). Conditions: P. falciparum Dd2 in erythrocytes, SYBR Green DNA, 72 h; at 5.51 µM (top of the series) unless noted. The gist of the method: as §1
The nature of assay [3]: qHTS profiling of the MIPE4 collection as inhibitors of Plasmodium falciparum (DD2) proliferation (Rep 2) (AID 743346; call rule not given here). To be noted: P. falciparum Dd2 in erythrocytes, SYBR Green DNA, 72 h; at 5.51 µM (top of the series) unless noted. In short, it runs like this:
as §1

The nature of assay [4]: qHTS profiling of the MIPE4 collection as inhibitors of Plasmodium falciparum (HB3) proliferation (AID 743347; call rule not given here;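 note: plate controls were DMSO vehicle wells for no effect and artemisinin wells for full effect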). To be noted: P. falciparum HB3 in erythrocytes, SYBR Green DNA, 72 h; at 5.51 µM (top of the series) unless noted. The gist of the method:
as §1

For assay [5], the target named is Glutathione peroxidase 1 (Homo sapiens) (UniProt P07203). Briefly: Primary qHTS Assay for Inhibitors of Recombinant Selenoprotein Glutathione Peroxidase 1 (GPX1) (AID 1845191). Note: % is set by controls: 0 for no effect and ±100 for the full control effect; nearly all actives have a fitted effect of over 65% in size. To be noted: recombinant GPX1, GR-coupled NADPH fluorescence, 15 min; series mostly up to 48.8 µM. The gist of the method: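 Recombinant GPX1 (10 nM final) was preincubated with compound for 30 min at room temperature, then reacted with 1 mM GSH, 0.5 mM CHP, 0.5 mM NADPH and 100 nM glutathione reductase; NADPH fluorescence (340/450 nm) was read at 0 and 15 min.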

Assay [6] in a line: Confirmation and Secondary Assay for Modulators of Hemoglobin Beta Chain Splicing at IVS2 654 locus (AID 910).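 Note: per-well total GFP intensity by laser scanning cytometry after 2-day treatment; % of control where 0% means no effect.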 To be noted: HeLa EGFP-654 splicing reporter, GFP fluorescence, 48 h; series mostly up to 38.3 µM. In short, it runs like this: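 HeLa cells stably carrying EGFP interrupted by mutant beta-globin IVS2-654 intron (CMV-driven) were treated with compound for 2 days at 37C; corrected splicing was scored as total peak GFP intensity per well (488 nm excitation, 500-520 nm emission).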

Sequence of Glutathione peroxidase 1 (Homo sapiens) (P07203 whole entry, looked up): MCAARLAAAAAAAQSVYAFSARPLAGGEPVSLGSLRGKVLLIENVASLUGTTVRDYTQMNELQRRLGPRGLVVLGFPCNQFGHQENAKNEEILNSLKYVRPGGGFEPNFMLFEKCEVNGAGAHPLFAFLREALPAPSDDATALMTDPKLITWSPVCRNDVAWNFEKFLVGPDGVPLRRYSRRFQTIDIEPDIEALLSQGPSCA

In assay [1], `NC[C@@H]1O[C@H](O[C@H]2[C@H](O)[C@H](O[C@H]3[C@@H](O)[C@H](N)C[C@H](N)[C@H]3O[C@H]3O[C@H](CN)[C@H](O)[C@H](O)[C@H]3N)O[C@@H]2CO)[C@@H](N)[C@@H](O)[C@@H]1O` came in with a parasite growth, % of DMSO control of 98.8%. Further, in assay [2], the parasite growth remaining, % of DMSO control (lower = more inhibition) is 101%. In assay [3], this compound came in with a parasite growth, % of control (lower = inhibition) of 77.1%. The compound also showed a growth, % of control in assay [4] of 77.3%. The activity, negative = inhibition in assay [5] is -26.7% [at 4.49 µM] (inactive).

`N#Cc1cccc(-c2cc(-n3ccnc3)ncn2)c1`: in assay [6], the Potency result is “inactive”. Same read-out and setting: under `Cc1ccccc1-c1nccc(-n2ccnc2)n1` stands “inactive”; under `COCCNc1ccnc(-c2c(C)noc2C)n1`, “inactive”; under `COc1cccc(-c2cncnc2NCCc2cnc[nH]2)c1`, “inactive”.
